HT1080-NT tox = kills 2HG-producing HT-1080-NT fibrosarcoma cells | HT-1080-NT fibrosarcoma viability, CellTiter-Glo ATP luminescence, 48 h | Potency, µM (highest dose often 46.1 µM), for the others: top-dose activity, negative = less viability, hits mostly cytotoxic | 1.6% of 360,000 active;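 note: NT is the 2HG producing partner of a matched IDH1 knockdown line; potency is the fitted concentration of half-maximal effect; 0% = DMSO-treated cells and -100% = media-only wells without cells; nearly all actives have a fitted effect of over 55% in size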
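Toxicity toward the 2HG-producing NT line was scored as %Activity, normalised to DMSO and no-cell wells, from CellTiter-Glo luminescence after 48 hours' treatment.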
DT40 TDP1 CPT = DT40-hTDP1 cell growth loss with CPT; chicken DT40 Tdp1-/-;hTDP1 cells + 20 nM CPT, ATP luminescence, 48 h; Potency, µM (doses to about 46.2 µM), for inactives: top-dose activity change, negative = growth inhibition, usual class: inhibitors; 12% of 420,000 active; note: potency is the fitted concentration of half-maximal effect; nearly all actives have a fitted effect of over 55% in size
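Cell growth measured by CellTiter-Glo luminescence after a minimum 48 h, 37 C compound exposure with 20 nM CPT in Tdp1-knockout DT40 cells stably expressing hTDP1, seeded 400/well; qHTS titration format.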
IL-1B inflam inh = inflammasome signaling inhibition, IL-1 beta readout; THP-1 LPS/ATP IL-1B secretion, AlphaLISA, 16 h; hits give low values; activity change, % at 57.5 µM; 4.7% of 360,000 active; in the data active = activity change below about -50%; inconclusive = mostly about -30% to -49%
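Secreted IL-1B measured by AlphaLISA bead assay after 16 h compound exposure of THP-1 cells; compounds (final up to 57.5 uM) added 1 h before LPS (250 ng/mL) and ATP (1.25 mM) stimulation; lower signal means less secretion.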
HT1080 IDH1KD tx = kills HT-1080 cells with IDH1 knockdown. HT-1080 IDH1 knockdown viability, ATP luminescence, 48 h. Potency, µM (titrated, usually from 46.1 µM), for the others: at the highest dose activity, negative = toxicity, usual class: cytotoxic. 2% of 360,000 active. AID 686971;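 note: potency is the fitted concentration of half-maximal effect; 0% = DMSO wells and -100% = cell-free medium wells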
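Knockdown cells (IDH1KD HT-1080) received compounds 2 h after plating at 750 cells/well and were kept 48 h at 37 °C in 5% FBS RPMI. A CellTiter-Glo luminescence read gave % activity for curve fitting.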
DT40 TDP1 no CPT = qHTS for Inhibitors of human tyrosyl-DNA phosphodiesterase 1 (TDP1): qHTS in cells in absence of CPT. DT40 Tdp1-/- hTDP1 cells, no CPT, ATP luminescence, 48 h. Potency, µM (highest dose often 46.2 µM), without a hit: at the highest dose activity change, negative = growth inhibition, actives largely listed as inhibitors. 15% of 420,000 active. AID 686978, 2013; note: potency is the fitted concentration of half-maximal effect; nearly all actives have a fitted effect of over 55% in size
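No-CPT arm: Tdp1-/-;hTDP1 DT40 cells (400/well) plus compounds, incubated ≥48 hr at 37 °C. Readout CellTiter-Glo luminescence.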
* marks the source's active call; other numbers are inactive results; ? = inconclusive; . = not tested or not shown; [ ] = remark or other dose. Compounds with a hit are over-represented: about 19% of the library has one in this group of screens. Unless noted, calls come from the whole dose curve; as a rule, active = well fitted curve in the direction sought with a large enough effect; inconclusive = small, poorly fitted or top-dose-only effect, or another doubt; inactive = no such curve, though single readings can be large; an effect the other way counts as inactive or inconclusive. Unless noted, % is set by controls: 0 for no effect and ±100 for the full control effect.

SMILES	HT1080-NT tox	DT40 TDP1 CPT	IL-1B inflam inh	HT1080 IDH1KD tx	DT40 TDP1 no CPT
CCOC(=O)c1c(CSc2ccccc2)oc2cc(Br)c(O)c(CN(C)C)c12	-21%	16µM*	-26	-3%	?
COc1cccc(CNc2ccc(N3CCC(C)CC3)cc2)c1OC	-26%	23µM*	-21	?	16µM*
CCOC(=O)c1c(-c2ccc(OC)c(OC)c2)csc1NC(=O)c1ccc(C)cc1	.	-18%	.	.	-18%
CC(=O)c1cccc(OCC(=O)c2cc(C)n(-c3cc(C)on3)c2C)c1	-16%	18µM*	-17	-30%	18µM*
CCOC(=O)c1cccc(NC(=O)CSc2nc3ccccc3c(=O)n2CCOC)c1	4%	?	-3	0%	21µM*
Cc1ccc2ccc3cc(C(=O)Nc4ccc(C)c(F)c4)nc3c2[nH]1	.	?	.	.	16µM*
CCOC(=O)C(=CNc1ccc(Oc2cccnc2)nc1)C(=O)OCC	14%	?	24	15%	?
CC(O)C1CCC2C3CC[C@H]4CC(O)CCC4(C)C3CC3(OCCO3)C12C (stereo partly specified)	-9%	-29%	6	-6%[9.24 µM]	21µM*
COc1ccc(/C=C2\SC(=S)NC2=O)cc1OS(=O)(=O)c1ccc(NC(C)=O)cc1	21µM*	?	14	16µM*	?
O=C(NCc1cccs1)c1ccccc1F	11%	6%	-3	1%	-22%
Cc1ccccc1Nc1nn2c(=O)c3ccc(C(=O)NCC(C)c4ccccc4)cc3nc2s1 (stereo unspecified)	.	15µM*	.	.	15µM*
Cc1ccc(CNC(=O)c2c(Nc3ccccc3C)sc(C(=O)c3ccc(F)cc3)c2N)cc1	.	?	.	.	15µM*
O=C(C1=C[C@H](c2csc3ccccc23)C[C@H](OCCCCO)O1)N1CCN(Cc2ccc3c(c2)OCO3)CC1	-29%	?	-54*	?	?
COC(=O)c1ccc(Oc2nc(N3CCCCC3)nc(N3CCOCC3)n2)cc1	-10%	-23%	-55*	-10%	-20%
COc1ccc(CNc2ccnc(-c3cccnc3)n2)c(OC)c1	.	23µM*	.	.	?
Cc1ccc(N2CCN(S(=O)(=O)c3nnc(NC(=O)c4cccc(F)c4)s3)CC2)cc1	.	18µM*	.	.	15µM*
Clc1ccccc1Nc1nc(-c2ccncc2)nc2ccccc12	-4%	29µM*	-2	-8%	16µM*
O=S(=O)(NCc1nnc2ccccn12)c1ccc(Cl)cc1	-1%	1%	10	11%	?
CCOCCCNC(=O)CSc1nc2nc(C)c(Cc3ccccc3)c(C)n2n1	0%	14%	53	0%	-28%
CC(=O)NC1C(=O)N(CCN2CCOCC2)c2ccc(Br)cc21 (stereo unspecified)	2%	-18%	6	1%	-15%
CCN1CCN(c2ccc(S(=O)(=O)N3CCCCC3)cc2NC(=O)COc2ccc(Cl)cc2)CC1	-5%	?	-26	-2%	?
CN(C)c1ccc(/C=C/CNC[C@H]2O[C@@H](n3ccc(N)nc3=O)[C@H](O)[C@@H]2O)cc1	2%	9%	-11	2%	-14%
Cc1ccc(C)c(Cn2c3ccccc3c3cnn(CC(=O)NCCCN4CCCCC4)c(=O)c32)c1	?	?	?	?	16µM*
COc1ccc2[nH]cc(CCNc3nc(-c4ccc(N(C)C)cc4)nc4ccccc34)c2c1	.	15µM*	.	.	23µM*
O=C(C1=C[C@@H](c2csc3ccccc23)C[C@@H](OCc2ccc(CO)cc2)O1)N1CCN(Cc2ccccc2)CC1	-26%	?	-60*	-9%	?
SMILES	HT1080-NT tox	DT40 TDP1 CPT	IL-1B inflam inh	HT1080 IDH1KD tx	DT40 TDP1 no CPT
COc1cc2c(cc1OC)CN(C(=O)c1ccc3nc[nH]c3c1)CC2	10µM*	3.3µM*	68	12µM*	3.3µM*
Cc1ccc(S(=O)(=O)N2C[C@H]3C(=O)C[C@@H](c4ccc(Cl)cc4)N(S(=O)(=O)c4ccccc4C)[C@H]3C[C@H]2c2cccc(Cl)c2)cc1	5%	-18%	9	13%	?
CCOC(=O)C1CCN(C(=O)COC(=O)c2c(C)c(CC)nc3ccccc23)CC1	0%	?	20	6%	?
CC1CCCC/C1=N\Nc1ccc(S(N)(=O)=O)cc1[N+](=O)[O-] (stereo unspecified)	15%	?	8	8%	?
CCOc1ccc(Nc2ncnc3c2cnn3-c2ccccc2)cc1	12%	-2%	-15	5%	2%
CCCCOc1ccc(-c2cn3ccccc3n2)cc1[N+](=O)[O-]	-22%	?	-11	?	26µM*
Cc1ccc(F)cc1S(=O)(=O)NCc1nc(N2CCCC2)c2cccc(C)c2n1	.	?	.	.	23µM*
O=C(CC(c1ccccc1)C1CCCCC1=O)c1ccccc1 (stereo unspecified)	-1%	18µM*	12	13%	16µM*
CCCCN(C)CCNC(=O)c1cc2c(-c3cccc(OC)c3)nn(C)c2s1	18µM*	?	-87*	23µM*	21µM*
CC(=O)C1=CCC(c2ccc(C(C)C)cc2)N(S(=O)(=O)c2ccc(C)cc2)C1 (stereo unspecified)	?	-102%	?	?	?
O=S(=O)(c1ccc(Br)cc1)N1CCn2cccc2C1c1ccc(Br)cc1 (stereo unspecified)	.	?	.	.	16µM*

Bioassay records: PubChem BioAssay, National Center for Advancing Translational Sciences (NCATS)
